About 83,000 compounds went through this panel and 20% of them were active in at least one assay; those are over-represented in the sample as a whole.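 Interpretation: 100, growth as untreated; towards 0, rising growth inhibition; 0, no net growth; 0 to -100, cell death. Compounds scoring below 10 were considered active.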 A number with no mark means an inactive call. Activity calls are given as the source filed them.
These molecules were tested on HOP-92 NSCLC (assay: NCI-60 one-dose screen, 48 h (100 = growth as untreated, 0 = no growth, -100 = all killed)). Settings: 10 µM unless noted.

Row | SMILES | growth
1 | COc1cc(C=O)ccc1OC(=O)c1cc(-c2ccc(C)cc2)n(-c2ccc(S(C)(=O)=O)cc2)n1 | 98.3%
2 | N#CC1=C(c2cccs2)Nc2c(c(-c3ccccc3)nn2-c2ccccc2)C12C(=O)Nc1ccccc12 (stereo not drawn) | -13.1% (active)
3 | COc1ccc(/C=C/c2nc3ccccc3c(=O)n2CC(=O)Nc2ccccc2)cc1 | -0.34% (active)
4 | COc1ccc2c(c1)C(=O)N(C)C2C1c2c(cc3c(c2OC)OCO3)CCN1C (stereo not drawn) | 78.7%
5 | Cc1ccc(C(C(=O)NC2CCCCC2)N(Cc2ccccc2Cl)C(=O)c2ccc(CN3CCOCC3)o2)o1 (stereo not drawn) | 91.3%
6 | O=C(NNC(=S)NCCc1ccccc1)c1ccc(OCc2nc3ccc(Cl)cc3[nH]2)cc1 | 144%
7 | COc1ccc2c(c1)N=c1c-2cc2c(O)[nH]c(=S)n2c1=O | 71.3%
8 | Cc1ccc(C2CC(c3ccc(NC(=O)Nc4ccccc4)cc3)=NN2c2ccc(S(C)(=O)=O)cc2)cc1 (stereo not drawn) | -50.4% (active)
9 | COc1ccc(C(=O)NNC(=O)CSc2nc3sc4c(c3c(=O)n2-c2ccc(Cl)cc2)CCCC4)cc1 | 60.8%
10 | N#Cc1c(-c2ccc(F)cc2)nc(SCc2ccc(F)cc2)nc1N1CCNCC1 | -64.9% (active)
11 | Cc1ccc(C2CC(c3ccc(NC(=O)Nc4ccccc4)cc3)=NN2c2ccc(S(N)(=O)=O)cc2)cc1 (stereo not drawn) | -81.3% (active)
12 | O=c1[nH]c2ccccc2cc1CSc1ccccc1Nc1nccc(-c2ccc3c(c2)OCO3)n1 | 71.7%
13 | COc1ccc2c(c1)C(Sc1ccc(F)cc1)c1c(nc(N)c(C#N)c1N)O2 (stereo not drawn) | 116%
